Bioassay records from PubChem.
The list is not random: actives were taken first. Their share in the collection is about 6.5%.
TGFb inhibitor: TGF-b pathway inhibition | Potency, µM (series often up to 46.1 µM), for the others: at the highest dose activity, negative = inhibition, hits mostly inhibitors | HepG2 CAGA-GFP TGF-b/SMAD3 reporter, GFP fluorescence, 18 h; TGF-beta stimulated, 500 pg/mL final | 410,000 compounds, 1.2% hits | AID 588855; also: potency is read from the fitted curve at half-maximal effect; % is scaled to controls: 0 for no effect and ±100 for the full control effect; nearly all actives have a fitted effect of over 65% in size
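Cell-based qHTS in HEPG2 carrying a CAGA-GFP Smad reporter; compounds added before 500 pg/mL final TGF-beta, 18 h incubation at 37 degrees C, GFP fluorescence quantified per cell by imaging cytometry.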
HT1080 IDH1KD tx: HT-1080 IDH1 knockdown cell toxicity (counter line); 360,000 compounds, 2% hits; Potency, µM (top dose mostly 46.1 µM), for the others: top-dose activity, negative = toxicity, most hits filed as cytotoxic; HT-1080 IDH1 knockdown viability, ATP luminescence, 48 h; AID 686971;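 also: potency is read from the fitted curve at half-maximal effect; 0% = DMSO wells and -100% = cell-free medium wells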
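Knockdown cells (IDH1KD HT-1080) received compounds 2 h after plating at 750 cells/well and were kept 48 h at 37 °C in 5% FBS RPMI. A CellTiter-Glo luminescence read gave % activity for curve fitting.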
IL-1B inflam inh: blocks inflammasome-driven IL-1 beta release. THP-1 LPS/ATP IL-1B secretion, AlphaLISA, 16 h; active compounds read low. 360,000 compounds, 4.7% hits. activity change, % at 57.5 µM. AID 743279; in the data active = activity change below about -50%; inconclusive = mostly about -30% to -49%; also: % is scaled to controls: 0 for no effect and ±100 for the full control effect
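THP-1 cells pretreated 1 hr with compounds (up to 57.5 uM final), then stimulated with LPS (250 ng/mL final) plus ATP (1.25 mM final); secreted IL-1B measured by AlphaLISA after 16 hr, decreased signal indicating inhibition.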
HepG2 viability: kills HepG2 cells in TGF-b inhibitor counter-screen; Potency, µM (doses to about 46.1 µM), inactives show at the top dose activity change, negative = cytotoxicity, most hits filed as cytotoxic; HepG2 CAGA-GFP viability, ATP luminescence, 18 h; AID 588856; 410,000 compounds, 0.76% hits; also: potency is read from the fitted curve at half-maximal effect
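CellTiter-Glo luminescence gave cytotoxicity after 18 hours at 37 degrees C. The cells were HepG2 CAGA-GFP in 1% FBS DMEM, stimulated with 500 pg/mL TGF-beta after compound addition. %Activity was normalised to no-cell wells (complete cell-killing) and DMSO (no toxicity), and curves were fitted and classified.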
HT1080-NT tox: kills 2HG-producing HT-1080-NT fibrosarcoma cells. HT-1080-NT fibrosarcoma viability, CellTiter-Glo ATP luminescence, 48 h. Potency, µM (highest dose often 46.1 µM), for inactives: at the top dose activity, negative = less viability, hits mostly cytotoxic. 360,000 compounds, 1.6% hits;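 also: NT is the 2HG producing partner of a matched IDH1 knockdown line; potency is read from the fitted curve at half-maximal effect; 0% = DMSO-treated cells and -100% = media-only wells without cells; nearly all actives have a fitted effect of over 55% in size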
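A 48-hour cytotoxicity screen used HT-1080-NT cells plated 2 hours before compound delivery. ATP-based CellTiter-Glo luminescence measured viability, normalized to DMSO and no-cell controls.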
Giardia kill: kills Giardia lamblia | Giardia lamblia trophozoite viability | activity change, % at 7.66 µM, hits read low | 340,000 compounds, 0.15% hits; in the data active = activity change below about -80%; inconclusive = between about -30% and that limit;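 also: parasites exposed to compound for two days anaerobically before the ATP read; % is scaled to controls: 0 for no effect and ±100 for the full control effect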
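Luminescence from cellular ATP indicates surviving trophozoites (100 cells/well) following 48 hrs anaerobic compound treatment at 37 deg C; signal develops 15-30 min at room temperature.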
* = called active by the depositor; u = inconclusive; x = no result given; [ ] = dose if it differs, or a comment. Unless noted, calls follow the shape of the dose curve; as a rule, active = well fitted curve in the direction sought with a large enough effect; inconclusive = small, poorly fitted or top-dose-only effect, or another doubt; inactive = no such curve, though single readings can be large; an effect the other way counts as inactive or inconclusive.

SMILES	TGFb inhibitor	HT1080 IDH1KD tx	IL-1B inflam inh	HepG2 viability	HT1080-NT tox	Giardia kill
CCc1ccccc1NNC(=O)c1cc(C)on1	-27%	-23%	26	-31%	-14%	-7
COc1ccc(C(=O)N/N=C/c2ccc(N3CCOCC3)o2)cc1OC	-1%	-17%	14	-7%	-6%	34
Cc1cnc(NC(=O)c2cc3c(C)nn(-c4ccccc4)c3s2)s1	-8%	u	17	-10%	11µM*	-12
COCCNC(=O)C(C#N)c1nc2ccccc2nc1N1CCCCCC1 (configuration not stated)	0%	-7%	-71*	5%	9%	13
Cc1ccc(Cl)cc1NC(=S)N(CCN(C)C)C(C)c1ccccn1 (configuration not stated)	-29%	-1%	-73*	-25%	0%	-13
COc1cc(CNC(C)C23CC4CC(CC(C4)C2)C3)ccc1OCC(=O)NC(C)(C)C (configuration not stated)	u	23µM*	-88*	-59%	u	18
O=C(N/N=C/c1cc(Cl)ccc1O)C(=O)Nc1ccccc1OC(F)(F)C(F)F	u	u	39	-9%	u	-7
CCCN1CCC(C(=O)NC(c2ccc(Cl)cc2)c2ccsc2)CC1 (configuration not stated)	-2%	u	u	-37%	u	x
O=C(CNC(=O)c1ccccc1F)OC1CCOC1=O (configuration not stated)	-1%	1%	38	6%	10%	7
O=C(Cc1nc2ccccc2[nH]1)c1ccc(Br)cc1	0%	-6%	-60*	-2%	0%	-13
Cc1cc(C)cc(N(C(=O)c2cc3ccccc3oc2=O)C2C=CS(=O)(=O)C2)c1 (configuration not stated)	1%	-4%	-67*	-28%	-1%	-5
COc1ccc(C(=O)C2CCCN(Cc3ccc(C#CCCO)cc3)C2)cc1F (configuration not stated)	u	-21%	-53*	7%	-15%	-3
COc1ccc(-n2c(C)cc(C(=O)COc3ccc(C)nc3[N+](=O)[O-])c2C)cc1	u	3%	13	5%	8%	-81*
COc1ccc(/C=N/NC(=O)CCn2cnc(-c3ccccc3)c2-c2ccccc2)cc1	11µM*	3.3µM*	0	-35%	3.3µM*	-2
CC(C)N1CCc2c(sc(NC(=O)c3ccc4ccccc4c3)c2C(N)=O)C1	7%	u	-84*	11µM*	u	3
Cc1cccc(-c2nc(CSCC(=O)N3CCN(c4ccccc4)CC3)c(C)o2)c1	11µM*	x	x	-27%	x	x
CC(C)c1ccc(NC(=O)COC(=O)/C=C/c2cccc(Br)c2)cc1	6%	-4%	5	1%	-5%	7
C=CS(=O)(=O)N(Cc1ccccc1)[C@H](CO)CC(C)C	-4%	-4%	-60*	-34%	-13%	-7
CCOC(=O)c1[nH]c(C=O)c(C(=O)OCC)c1C	-3%	3.7µM*	0	11%	1.6µM*	8
COc1ccc(OC)c(N/C(C)=C/C(=O)c2ccccc2)c1	7%	23%	u	-9%	11%	-1
O=C(NC(=S)NCc1ccco1)c1ccccc1	-1%	2%	-19	21%	3%	-9
O=C1c2ccccc2C(=O)c2c(O)c(O)cc(O)c21	-9%	u	-12	-17%	9.2µM*	-14
O=C(Cc1cccs1)N1CCN=C1SCc1ccc(Br)cc1	-10%	-26%	-102*	-1%	-29%	5
Cc1cc(Sc2ncnc(N)c2[N+](=O)[O-])ncn1	u	7.3µM*	-100*	-103%	13µM*	-14
Cc1cncn1CCc1nc2c3ccccc3nc(SCC(=O)Nc3cccc(Cl)c3)n2n1	u	-17%	-97*	-34%	-17%	4
SMILES	TGFb inhibitor	HT1080 IDH1KD tx	IL-1B inflam inh	HepG2 viability	HT1080-NT tox	Giardia kill
COc1ccc(C(=O)Nc2nc(CC(=O)NCCc3ccccc3)cs2)cc1	-10%	0%	-52*	1%	1%	-7
Cc1ccc(NC2=NC3(CCCCC3)N=C(N)N2)c(C)c1	17%	11µM*	u	-19%	u	-1
COc1ccc(NS(=O)(=O)c2cccc(C(=O)N(C)Cc3cccs3)c2)cc1	-21%	0%	5	-22%	-5%	-20
Cc1[nH]nc(-c2cccnc2)c1N=NN(C)C	u	21µM*	-104*	14µM*	21µM*	-20
CCOC(=O)[C@H]1[C@H]2COc3ccc(Br)cc3[C@H]2N2C(=O)CN(Cc3ccc(Cl)cc3)C(=O)[C@@]12C	u	-8%	-52*	-12%	-7%	10
c1ccc(Nc2ncnc3c2oc2ccccc23)cc1	-14%	2%	-1	-30%	0%	11
O=[N+]([O-])c1ccc(N2CCCCC2)cc1NCCOc1ccccc1	-13%	19%	-4	4%	19%	15
CCSc1nc(O)cc(=O)n1-c1ccc(OC)cc1	-24%	3%	19	-1%	2%	-12
CCOc1ccc(N(CC(=O)NCc2ccc(Cl)cc2)S(=O)(=O)c2c(C)noc2C)cc1	-1%	2%	7	-2%	0%	-16
Cc1ccc(NC(=O)C2CCCN(C(=O)Nc3ccc(F)cc3)C2)cc1 (configuration not stated)	-28%	-18%	-10	-4%	-14%	5
CCOP(=O)(OCC)c1nc(-c2cccc3ccccc23)oc1N1CCOCC1	-4%	-13%	-73*	-23%	-11%	17
COC(=O)c1cccc(NC(=S)N2CCCCC2)c1	4%	u	19	17%	12%	-3
O=C(/C=C/c1ccc2c(c1)OCO2)c1ccc[nH]1	17%	-2%	-95*	-5%	-10%	-11
Cc1cccn2c(=O)c(C=O)c(Cl)nc12	16µM*	u	-96*	-69%	u	-4
CCOC(=O)C1CCN(c2c(N(C)Cc3ccco3)c(=O)c2=O)CC1	-2%	2%	-2	-4%	11%	0
OC12CCCCC1C(c1ccc3c(c1)OCO3)N(Cc1ccccc1F)CC2 (configuration not stated)	-1%	10%	-3	-27%	1%	-5
CC(=O)NNC(=O)CSc1nnc(-c2ccccc2)c(-c2ccccc2)n1	10%	14%	-5	-1%	5%	-7
